Screening data from PubChem BioAssay.
ELG1 genotox: qHTS screen for small molecules that induce genotoxicity in human embryonic kidney (HEK293T) cells expressing luciferase-tagged ELG1; HEK293T ELG1-luciferase reporter, luminescence, 16 h; Potency, µM (titrated, usually from 46 µM), inactives show at the highest dose activity change, positive = activation, actives largely listed as activators; 330,000 compounds, 1.3% hits; AID 504466, 2011; note: % of control where 0% means no effect; nearly all actives have a fitted effect of over 60% in size
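Step 1: seed 2,000 HEK293T ELG1-luciferase cells per well. Step 2: add compound or DMSO, incubate 16 hr at 37 °C. Step 3: ONE-Glo, 30 min at room temperature, read luminescence.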
NPC1 prom act: qHTS Assay for NPC1 Promoter Activators. Huh7 NPC1 promoter luciferase reporter, 24 h. Potency, µM (top dose mostly 9.22 µM), without a hit: at the top dose activation, most hits filed as activators. 320,000 compounds, 2.4% hits; note: % of control where 0% means no effect; nearly all actives have a fitted effect of over 60% in size
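Luminescence from an NPC1 promoter-driven luciferase reporter in stably transfected Huh7 cells was measured after 24 h compound treatment at 37 °C, followed by 10 min ambient incubation with luciferase detection reagent.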
ELG1 DNA repair: qHTS screen for small molecules that inhibit ELG1-dependent DNA repair in human embryonic kidney (HEK293T) cells expressing luciferase-tagged ELG1. HEK293T ELG1-luciferase reporter, luminescence, 16 h; DNA damage induced by 5-fluorouridine. Potency, µM (titrated, usually from 46.1 µM), for inactives: top-dose activity change, negative = inhibition, hits mostly inhibitors. 330,000 compounds, 2.3% hits. AID 504467, 2011; note: % is set by controls: 0 for no effect and ±100 for the full control effect; nearly all actives have a fitted effect of over 55% in size
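HEK293T cells expressing luciferase-tagged ELG1 (2,000/well) received 5-Fluorouridine plus compound or DMSO for 16 hr at 37 °C. Luciferase was read by ONE-Glo luminescence after 30 min at room temperature.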
FLuc counter: qHTS profiling assay for firefly luciferase inhibitor/activator using purifed enzyme and Km concentrations of substrates (counterscreen for miR-21 project); purified FLuc, Km substrates, luminescence inhibition; Potency, µM (top dose mostly 57.5 µM), for the others: at the highest dose activity change, negative = inhibition, actives largely listed as inhibitors; 360,000 compounds, 6.9% hits; AID 588342, 2011;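 note: plate controls were vehicle for no effect and reference inhibitor for full effect; nearly all actives have a fitted effect of over 55% in size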
Target sequence (P08659 whole entry, looked up): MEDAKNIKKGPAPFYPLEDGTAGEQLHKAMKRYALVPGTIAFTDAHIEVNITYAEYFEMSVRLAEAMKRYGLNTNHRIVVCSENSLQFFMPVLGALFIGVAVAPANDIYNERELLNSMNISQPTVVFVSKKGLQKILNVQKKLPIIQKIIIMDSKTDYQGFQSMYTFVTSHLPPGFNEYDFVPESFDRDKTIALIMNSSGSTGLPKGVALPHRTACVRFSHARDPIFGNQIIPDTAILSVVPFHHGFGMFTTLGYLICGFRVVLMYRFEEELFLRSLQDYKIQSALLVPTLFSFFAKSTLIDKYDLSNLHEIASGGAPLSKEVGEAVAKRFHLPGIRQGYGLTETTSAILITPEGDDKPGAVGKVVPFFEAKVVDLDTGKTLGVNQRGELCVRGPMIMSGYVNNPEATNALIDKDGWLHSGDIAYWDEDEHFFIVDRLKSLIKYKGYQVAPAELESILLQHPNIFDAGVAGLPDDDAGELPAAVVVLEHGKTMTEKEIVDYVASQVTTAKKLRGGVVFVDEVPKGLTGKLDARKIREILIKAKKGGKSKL
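Purified P. pyralis luciferase (10nM final) with 10uM D-luciferin and 10uM ATP (Km levels) in 50mM Tris acetate pH 7.5, 10mM Mg acetate, 0.01% Tween-20, 0.05% BSA; qHTS 6-point titration, ~60 µM downward; luminescence read.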
SMN2 splice up: qHTS Assay for Enhancers of SMN2 Splice Variant Expression | HEK293 SMN2-luciferase splicing reporter, luminescence, 30-36 h | Potency, µM (doses to about 46.1 µM), without a hit: at the highest dose activity change, positive = activation, usual class: activators | 210,000 compounds, 2.8% hits; note: % of control where 0% means no effect; nearly all actives have a fitted effect of over 55% in size
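HEK293 cells carry an SMN2 minigene-luciferase reporter in which exon 7 inclusion puts luciferase in frame. Cells were seeded at 2000 cells/well, attached for 10-12 hours, then exposed to compounds for 30-36 hours at 37C before ONE-Glo luminescence.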
Rab9 prom act: qHTS Assay for Rab9 Promoter Activators; AID 485297, 2010; 320,000 compounds, 2.8% hits; Potency, µM (titrated, usually from 9.22 µM), for the others: at the highest dose activation, negative = inhibition, usual class: activators; Huh7 Rab9 promoter-luciferase reporter, luminescence, 24 h; note: % of control where 0% means no effect; nearly all actives have a fitted effect of over 60% in size
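Using Huh7 cells stably transfected with Rab9 promoter–luciferase, compounds were incubated 24 h at 37 °C, 5% CO2; luciferase luminescence was read 10 min after reagent addition.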
Active calls of the source: *; ? = inconclusive; nt = not tested or not shown; [ ] = dose if it differs, or a comment. The list is not random: actives were taken first. Their share in the collection is about 9.2%. Calls come from the whole dose curve; as a rule, active = well fitted curve in the direction sought with a large enough effect; inconclusive = small, poorly fitted or top-dose-only effect, or another doubt; inactive = no such curve, though single readings can be large; an effect the other way counts as inactive or inconclusive. Potency is the fitted concentration of half-maximal effect.

SMILES | ELG1 genotox | NPC1 prom act | ELG1 DNA repair | FLuc counter | SMN2 splice up | Rab9 prom act
Cc1ccc([N+](=O)[O-])cc1S(=O)(=O)Nc1ccc(-c2ccc(N3CCOCC3)nn2)cc1 | 3% | 3% | 16% | ? | nt | 2%
O=C(NCCc1ccccc1)c1ccccc1NC(=O)C1CCCO1 (stereo unspecified) | ? | 1.4µM* | ? | ? | 3.5µM* | 1.3µM*
CC(/C=N/Nc1nnc(C)c(=O)[nH]1)=C\c1ccccc1 | 15% | ? | ? | 12µM* | ? | ?
O=C(Nc1ccc(C(F)(F)F)cc1)C1(c2cccs2)CCOCC1 | nt | nt | nt | 2% | nt | nt
CCOC(=O)Cc1csc(NC(=O)CSc2nccn2C)n1 | 0% | -4% | -15% | -2% | nt | 8%
COCc1cc(C)nc2sc(C(=O)Nc3cccc(OC)c3)c(N)c12 | ? | 2.2µM* | ? | 8.5µM* | nt | 3.2µM*
O=C(COC(=O)C1CCC1)Nc1ccc(Oc2ccccc2)cc1 | 6% | 1% | ? | ? | -20% | -6%
C/C(=N\NC(=O)c1c(Br)c(C)nn1C)c1cccc(NC(=O)c2ccccc2F)c1 | 0% | 2% | ? | ? | 9% | 0%
CC(NC(=O)NC(=O)c1cccc(Cl)c1)c1ccccc1 (stereo unspecified) | -5% | 4% | -6% | 2% | nt | -2%
Cc1cccc(C)c1NC(=O)Cn1nc(-c2ccccc2)nc1-c1ccccc1 | 4% | -3% | 4% | -3% | -1% | 5%
CC(=O)c1ccc(N2CCN(C(=O)CCS(=O)(=O)c3ccc4c(c3)CCN4C(C)=O)CC2)cc1 | -7% | 2% | ? | 0% | nt | 0%
Cc1cccn2cc(-c3ccc(NC(=O)Cc4ccccc4)cc3)nc12 | 9% | -2% | 3% | -1% | nt | -3%
O=C(Cn1nnc(-c2ccccc2F)n1)N1CCCCC1 | ? | 3.2µM* | ? | ? | nt | 2.5µM*
COc1ccc(CNC(=O)CS(=O)(=O)c2cccc3nsnc23)cc1 | nt | nt | nt | -2% | nt | nt
O=C(O)Cc1ccc(NC(=O)c2ccc(NC(=O)C3CC3)cc2)cc1 | 0% | -2% | 1% | 17µM* | nt | 19%
CCOC(=O)C1CCN(c2cc3c(cc2NC(=O)c2ccc(OC)c(OC)c2)n(C)c(=O)n3C)CC1 | -4%[9.26 µM] | -8% | 1.6µM* | -5% | 2% | 0%
Cc1cc(OCc2cc(C(=O)NCc3csc(C(C)C)n3)no2)cc(C)c1Cl | -1% | -3% | 4% | 0% | nt | 3%
CC1=C(C(=O)Nc2ccccc2)C(c2cccc(Cl)c2)n2nc(SCC(=O)c3ccc(C)cc3)nc2N1 (stereo unspecified) | nt | nt | nt | -5% | nt | nt
O=C1COc2ccc(-c3cc(-c4ccccc4)c4c(n3)-c3cc(Cl)ccc3OC4)cc2N1 | nt | nt | nt | 3% | 1% | nt
COc1cccc(C2Nc3ccccc3C(=O)N2c2ccc(F)cc2)c1O (stereo unspecified) | ? | ? | ? | -10% | nt | ?
COc1ccc(N2CCOCC2)c(NC(=O)c2ccc(Br)o2)c1 | -26% | -4% | 16µM* | 2% | nt | 2%
COC(=O)c1cc(NC(=O)c2cc3ccccc3o2)cc(C(=O)OC)c1 | -8% | -4% | ? | ? | nt | 10%
O=c1cc(N2CCN(c3ccc(F)cc3)CC2)[nH]c(=O)n1-c1cccc(Br)c1 | nt | nt | nt | -16% | nt | nt
Cc1ncsc1CCC(=O)N1CCCC(Nc2ccc(C(C)C)cc2)C1 (stereo unspecified) | -8% | 0% | -10% | -1% | nt | -10%
CCC(C)NC(=O)c1cn(CC)c2cc(N3CCN(C(=O)c4ccco4)CC3)c(F)cc2c1=O (stereo unspecified) | -12% | -8% | 21µM* | -3% | nt | -2%
SMILES | ELG1 genotox | NPC1 prom act | ELG1 DNA repair | FLuc counter | SMN2 splice up | Rab9 prom act
O=C(NNC(=O)c1ccc2ccccc2n1)c1ccc(O)cc1 | 1% | -3% | 16% | ? | nt | -3%
CCCc1cc(=O)[nH]c(SCC(=O)Nc2cc(S(=O)(=O)N3CCOCC3)ccc2N(CC)CC)n1 | 7% | nt | ? | nt | nt | nt
CCCC(=O)c1ccc(OC(=O)c2c(-c3ccccc3Cl)noc2C)cc1 | nt | nt | nt | -5% | nt | nt
Cc1cnn(-c2cc(N/N=C/c3cccc(F)c3)ncn2)c1 | 10% | 8% | 10% | -12% | 18% | 11%
O=C(COc1ccccc1[N+](=O)[O-])Nc1ccc2c(c1)OCO2 | 9.2µM* | 2.5µM* | ? | 4.8µM* | 13µM* | 2.2µM*
Cc1nc(C)c(-c2ccc(SCc3ccc([N+](=O)[O-])cc3)nn2)s1 | -1% | -5% | ? | -4% | nt | 3%
CC(=O)N(/N=C1\Sc2ccccc2C1=O)c1ccccc1C | ? | ? | ? | 11µM* | ? | 3.2µM*
COc1cccc(C(=O)OCC(=O)c2c[nH]c3ccccc23)c1OC | 15% | 19% | ? | 9.5µM* | nt | ?
O=C(NCC(=O)N1CCCCC1)c1ccc(Cl)cc1Cl | 16µM* | ? | ? | 19µM* | ? | 4µM*
COc1ccc(C2C(=O)c3ccccc3C2=O)cc1OC | -4% | 28% | ? | 8.5µM* | nt | ?
CCOC(=O)c1sc(N/N=C/c2ccccc2)nc1C | 8.2µM* | 2.8µM* | ? | 2.7µM* | 13µM* | 1.6µM*
O=C(CS(=O)(=O)c1cccc2nsnc12)NCc1ccccc1 | nt | nt | nt | -2% | nt | nt
CCN(CC)S(=O)(=O)c1ccc(N2CCOCC2)c(NC(=O)COc2ccccc2C)c1 | -2% | 0% | 5.8µM* | 4% | nt | -4%
O=C(CN1C(=O)c2ccccc2C1=O)NCc1ccccn1 | 3% | -2% | -3% | -1% | -29% | 4%
COc1cccc(/C=C2\Oc3cc(OCC(=O)N4CCC[C@H]4C(=O)O)ccc3C2=O)c1 | 8% | 0% | 27% | 2.7µM* | nt | -3%
Cc1nc2ccc(NC(=O)CCS(=O)(=O)c3ccccc3)cc2s1 | 15% | 24% | ? | ? | 16µM* | 28%
O=C(NCc1cn2ccccc2n1)c1ccc2c(c1)OCO2 | 1% | -3% | 1% | -1% | -7% | 2%
Cc1ccc(-c2nc(Nc3cccc(C)c3)sc2CC(=O)O)cc1 | ? | 12% | ? | ? | nt | 4%
Nc1nc(Nc2ccccc2F)sc1C(=O)c1ccc(Cl)cc1 | nt | nt | nt | 15µM* | 14µM* | nt
